SMILES strings stand for the structures. Entries with a potency or affinity are not part of this list. Records with an inconclusive call do not appear. Calls of active or inactive are those of the source.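 How the source made its calls, unless noted: active means signal-lowering compounds whose fitted half-maximal concentration is at or below twice the top tested dose in every run; inconclusive means runs disagree, flat 30 to 70% inhibition, or poor curve fit; inactive means the rest.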

One test can be described thus: cytotoxicity in PAX8-dependent RMG-1 cells, dose response, cell-based, cherry-pick (AID 687029;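 active means signal drop whose fitted half-maximal concentration is at most twice the top valid dose, in every test run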;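 further: cells exposed to compound for 96 hours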). The note with it: RMG-1 viability, CellTiterGlo ATP luminescence, 96 h; series mostly up to 35 µM. For orientation: In ATP-based viability assays light output follows the ATP content of the culture.
With `O=C(CCc1ccc(S(=O)(=O)NCc2ccccc2)cc1)NCc1cccnc1`, the outcome was inactive.
On the same count and under the same terms, the value for `CCOc1ccc(C(=O)C(CN2CCOCC2)c2ccccc2)cc1` (stereo not drawn) was “inactive”; that for `O=C(Nc1cc(S(=O)(=O)N2CCCCC2)ccc1Cl)c1ccccc1NS(=O)(=O)c1ccc(F)cc1` was “inactive”; that for `Cn1nnnc1Sc1ncnc2scc(-c3ccc[nH]3)c12` was “inactive”.
The same measure, in the same setting: the value for `Cn1c(=O)c([N+](=O)[O-])c(Cl)c2ccccc21` was “inactive”; that for `CN1CCN(c2ccc(S(=O)(=O)N3CCCCC3)cc2NC(=O)/C=C/c2ccc(Cl)c([N+](=O)[O-])c2)CC1` was “inactive”.
The same measure, in the same setting: the value for `CCCCCCCn1c2c(c(=N)c3c1CCC3)CCCC2` was “inactive”; that for `Oc1ccc(C[C@H]2CN([C@@H](Cc3ccc(O)cc3)CN3CCC[C@@H]3CN3C(=S)NC[C@@H]3Cc3ccccc3)C(=S)N2CC2CCCCCC2)cc1` was “inactive”.
With `CNC(=O)c1cc(Oc2ccc(NC(=O)Nc3ccc(Cl)c(C(F)(F)F)c3)cc2)ccn1`, the compound was classed as inactive.
On the same count and under the same terms, the value for `Cc1ccc(S(=O)(=O)N(C)C[C@H]2Oc3c(NC(=O)Nc4cccc5ccccc45)cccc3C(=O)N([C@@H](C)CO)C[C@@H]2C)cc1` was “inactive”; that for `Oc1[nH]c2ccc(Br)cc2c1N=NC(=S)N1CCOCC1` was “inactive”.
Consider `CSc1nc(-c2ccccc2)nc(C(Cl)Cl)n1`, for which the compound was called inactive.
As to `CCCCn1c(=O)[nH]c(=O)c2c1nc(Cn1ncc(Cl)c(Cl)c1=O)n2CCC`, the call was inactive.
Same read-out and setting: for `CC(=O)c1sc(NC(=O)CCS(=O)(=O)c2ccc(Cl)cc2)nc1C` the value was “inactive”; for `CC(=O)Nc1ccc(NC(=O)c2nc(S(=O)(=O)Cc3ccccc3)ncc2Cl)cc1`, “inactive”.
Same read-out and setting: the value for `CCCCCCN(C(=O)CCCN1C(=O)NC(c2ccc(-c3ccccc3)cc2)C(C(=O)OCc2ccccc2)=C1C)C(C)C(=O)NCCCC` (stereo not drawn) was “inactive”; that for `CSc1ccc(COC(=O)c2cc([N+](=O)[O-])ccc2N2CCOCC2)cc1` was “inactive”.
Regarding `Cn1nnnc1Sc1ncnc2scc(-c3ccc([N+](=O)[O-])cc3)c12`, the compound was classed as inactive.
Still for that read-out and setting: for `COc1ccc(S(=O)(=O)N(C)C[C@H]2Oc3ccc(NC(=O)Nc4ccc(C(F)(F)F)cc4)cc3C(=O)N([C@H](C)CO)C[C@@H]2C)cc1` the value was “inactive”.
Still for that read-out and setting: for `O=C(NC(Nc1nc2ccc([N+](=O)[O-])cc2s1)(C(F)(F)F)C(F)(F)F)c1cccnc1` the value was “inactive”; for `O=C(N/N=C/c1c[nH]c2ccccc12)c1[nH]c2ccc(Br)cc2c1-c1ccccc1`, “inactive”; for `CC(C)=CCNc1ncnc2c1c(C#N)cn2C1OC(CO)C(O)C1O` (stereo not drawn), “inactive”.
On the same count and under the same terms, for `C=CC[C@@H](CC(=O)N[C@H](CO)Cc1ccccc1)C(=O)N[C@H](COC(=O)[C@@H](CC=C)Cc1ccc(F)cc1)Cc1c[nH]c2ccccc12` the value was “inactive”; for `Cc1ccc(C(=O)c2cc([N+](=O)[O-])ccc2N2CCCCC2)c(C)c1`, “inactive”; for `CCCOc1ccc2[nH]c(C(=O)N/N=C/c3cc(OC)c(OC)c(OC)c3)cc2c1`, “inactive”.
Consider `Cc1cc(C)c(C(=O)/C=C/c2cccc3ccccc23)c(=O)[nH]1`, for which the compound was called inactive.
Take `COc1ccc(C(=O)CN2C(=O)c3ccccc3S2(=O)=O)cc1`: the call was inactive.
On the same count and under the same terms, the value for `C[n+]1c2n(c3ccccc31)N=C(c1cc(C(C)(C)C)c(O)c(C(C)(C)C)c1)CS2` was “inactive”; that for `COc1cc(C(=O)NCC(c2cccs2)N2CCOCC2)ccc1OCc1ccc(Cl)cc1` (stereo not drawn) was “inactive”; that for `CCN(CC)c1ccc2c(cc1=O)[C@@H](NC)CCc1cc(OC)c(OC)c(OC)c1-2` was “inactive”.
For the compound `Cn1nnnc1Sc1ncnc2scc(-c3ccccc3Cl)c12`, the compound was classed as inactive.
Take `CC1=CC(=O)C(C(C)C)=C/C1=N/OS(=O)(=O)c1ccccc1`: the compound was called inactive.
Still for that read-out and setting: the value for `Cc1ccc(S(=O)(=O)NCc2ccc(C(=O)N3CCN(c4ccc([N+](=O)[O-])cc4)CC3)cc2)cc1` was “inactive”; that for `CCN(CC)S(=O)(=O)c1cc(OC)ccc1N=Nc1ccc(O)c2ncccc12` was “inactive”; that for `COCCN(CC(=O)NC1CCCCC1)C(=O)/C=C/C(=O)c1ccc(OC)cc1O` was “inactive”.
On the same count and under the same terms, for `CCSc1nsc(NC(=O)Nc2cccc(F)c2)n1` the value was “inactive”.
Still for that read-out and setting: the value for `O=C(Cn1ncc(Cl)c(Cl)c1=O)Nc1ccc2c(c1)OCO2` was “inactive”.
Consider `N#Cc1nc(NCC(F)F)nc(Nc2cc(F)cc(F)c2)n1`, for which the compound was classed as inactive.
The same measure, in the same setting: the value for `O=C(c1ccco1)N1N=C(c2ccc(Br)cc2)CC1(O)C(F)(F)F` (stereo not drawn) was “inactive”.

The nature of the next test: inhibitors of CMV-promoter luciferase reporter, dose response, counter-screen for Pax8 inhibitor project, cell-based, HEK293, luminescence, dry powder (AID 743020).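 Further: HEK293 cells stably expressing the CMV luciferase reporter.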 The note with it: SteadyGlo luminescence, 24 h; series mostly up to 35 µM. On the technique in general: Reporter assays use an easily measured gene product as a stand-in for the process of interest.
On to `O=C(CCc1ccc(S(=O)(=O)NCc2ccccc2)cc1)NCc1cccnc1`, for which the compound was called inactive.
The same measure, in the same setting: for `CCOc1ccc(C(=O)C(CN2CCOCC2)c2ccccc2)cc1` (stereo not drawn) the value was “inactive”; for `O=C(Nc1cc(S(=O)(=O)N2CCCCC2)ccc1Cl)c1ccccc1NS(=O)(=O)c1ccc(F)cc1`, “inactive”.
Same read-out and setting: for `Cn1nnnc1Sc1ncnc2scc(-c3ccc[nH]3)c12` the value was “inactive”.
As for `Cn1c(=O)c([N+](=O)[O-])c(Cl)c2ccccc21`, the compound was called inactive.
As for `CN1CCN(c2ccc(S(=O)(=O)N3CCCCC3)cc2NC(=O)/C=C/c2ccc(Cl)c([N+](=O)[O-])c2)CC1`, the outcome was inactive.
Still for that read-out and setting: for `CCCCCCCn1c2c(c(=N)c3c1CCC3)CCCC2` the value was “inactive”; for `Oc1ccc(C[C@H]2CN([C@@H](Cc3ccc(O)cc3)CN3CCC[C@@H]3CN3C(=S)NC[C@@H]3Cc3ccccc3)C(=S)N2CC2CCCCCC2)cc1`, “inactive”; for `CNC(=O)c1cc(Oc2ccc(NC(=O)Nc3ccc(Cl)c(C(F)(F)F)c3)cc2)ccn1`, “inactive”.
Same read-out and setting: for `Cc1ccc(S(=O)(=O)N(C)C[C@H]2Oc3c(NC(=O)Nc4cccc5ccccc45)cccc3C(=O)N([C@@H](C)CO)C[C@@H]2C)cc1` the value was “inactive”; for `Oc1[nH]c2ccc(Br)cc2c1N=NC(=S)N1CCOCC1`, “inactive”; for `CSc1nc(-c2ccccc2)nc(C(Cl)Cl)n1`, “inactive”.
Still for that read-out and setting: the value for `CCCCn1c(=O)[nH]c(=O)c2c1nc(Cn1ncc(Cl)c(Cl)c1=O)n2CCC` was “inactive”; that for `CC(=O)c1sc(NC(=O)CCS(=O)(=O)c2ccc(Cl)cc2)nc1C` was “inactive”; that for `CC(=O)Nc1ccc(NC(=O)c2nc(S(=O)(=O)Cc3ccccc3)ncc2Cl)cc1` was “inactive”.
In the case of `CCCCCCN(C(=O)CCCN1C(=O)NC(c2ccc(-c3ccccc3)cc2)C(C(=O)OCc2ccccc2)=C1C)C(C)C(=O)NCCCC` (stereo not drawn), the outcome was inactive.
The same measure, in the same setting: for `CSc1ccc(COC(=O)c2cc([N+](=O)[O-])ccc2N2CCOCC2)cc1` the value was “inactive”.
Same read-out and setting: for `Cn1nnnc1Sc1ncnc2scc(-c3ccc([N+](=O)[O-])cc3)c12` the value was “inactive”; for `COc1ccc(S(=O)(=O)N(C)C[C@H]2Oc3ccc(NC(=O)Nc4ccc(C(F)(F)F)cc4)cc3C(=O)N([C@H](C)CO)C[C@@H]2C)cc1`, “inactive”; for `O=C(NC(Nc1nc2ccc([N+](=O)[O-])cc2s1)(C(F)(F)F)C(F)(F)F)c1cccnc1`, “inactive”.
On the same count and under the same terms, the value for `O=C(N/N=C/c1c[nH]c2ccccc12)c1[nH]c2ccc(Br)cc2c1-c1ccccc1` was “inactive”.
Take `CC(C)=CCNc1ncnc2c1c(C#N)cn2C1OC(CO)C(O)C1O` (stereo not drawn): the compound was classed as inactive.
Regarding `C=CC[C@@H](CC(=O)N[C@H](CO)Cc1ccccc1)C(=O)N[C@H](COC(=O)[C@@H](CC=C)Cc1ccc(F)cc1)Cc1c[nH]c2ccccc12`, the result was inactive.
As for `Cc1ccc(C(=O)c2cc([N+](=O)[O-])ccc2N2CCCCC2)c(C)c1`, the result was inactive.
Still for that read-out and setting: the value for `CCCOc1ccc2[nH]c(C(=O)N/N=C/c3cc(OC)c(OC)c(OC)c3)cc2c1` was “inactive”; that for `Cc1cc(C)c(C(=O)/C=C/c2cccc3ccccc23)c(=O)[nH]1` was “inactive”; that for `COc1ccc(C(=O)CN2C(=O)c3ccccc3S2(=O)=O)cc1` was “inactive”.
Same read-out and setting: the value for `C[n+]1c2n(c3ccccc31)N=C(c1cc(C(C)(C)C)c(O)c(C(C)(C)C)c1)CS2` was “inactive”; that for `COc1cc(C(=O)NCC(c2cccs2)N2CCOCC2)ccc1OCc1ccc(Cl)cc1` (stereo not drawn) was “inactive”.
As to `CCN(CC)c1ccc2c(cc1=O)[C@@H](NC)CCc1cc(OC)c(OC)c(OC)c1-2`, the call was inactive.
Same read-out and setting: for `Cn1nnnc1Sc1ncnc2scc(-c3ccccc3Cl)c12` the value was “inactive”; for `CC1=CC(=O)C(C(C)C)=C/C1=N/OS(=O)(=O)c1ccccc1`, “inactive”.
On the same count and under the same terms, for `Cc1ccc(S(=O)(=O)NCc2ccc(C(=O)N3CCN(c4ccc([N+](=O)[O-])cc4)CC3)cc2)cc1` the value was “inactive”; for `CCN(CC)S(=O)(=O)c1cc(OC)ccc1N=Nc1ccc(O)c2ncccc12`, “inactive”; for `COCCN(CC(=O)NC1CCCCC1)C(=O)/C=C/C(=O)c1ccc(OC)cc1O`, “inactive”.
The same measure, in the same setting: the value for `CCSc1nsc(NC(=O)Nc2cccc(F)c2)n1` was “inactive”; that for `O=C(Cn1ncc(Cl)c(Cl)c1=O)Nc1ccc2c(c1)OCO2` was “inactive”; that for `N#Cc1nc(NCC(F)F)nc(Nc2cc(F)cc(F)c2)n1` was “inactive”.
On to `O=C(c1ccco1)N1N=C(c2ccc(Br)cc2)CC1(O)C(F)(F)F` (stereo not drawn), for which the compound was classed as inactive.

Source of the values: PubChem BioAssay.
